# Laboratory results as given in PubChem BioAssay AID588475 (Sanford-Burnham Center for Chemical Genomics, 2011).
# Out of some 350,000 compounds screened, about 2,100 (0.6%) were called active. The entries come from a sample that favours actives as a whole. A number with no mark means an inactive call.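 The calls were made as follows: active = inhibition of the ligand-induced calcium signal above about 50% at the single tested concentration (limit read from the data); inactive = the rest.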
# Assay: antagonists of CRF-BP/CRF-R2 complex, primary screen, cell-based, HEK293, calcium dye fluorescence, uHTS (AID 588475)
# Conditions: CRF-induced calcium fluorescence, at 11.8 µM, hits give high values
row,SMILES,inhibition
1,O=C(COc1ccc2ccccc2c1)N1CCN(Cc2ccncc2)CC1,-1.35%
2,CCCCn1c(=O)c(C(=O)Nc2ccccc2Cl)c(O)c2ccccc21,-17.9%
3,CCCCCn1c(=O)c(C(=O)Nc2c(C)n(C)n(-c3ccccc3)c2=O)c(O)c2ccccc21,56.7% (active)
4,O=c1c2ccccc2nc(-c2ccc(Cl)cc2Cl)n1-c1ccncc1,13.6%
5,CCCCCn1c(=O)c(C(=O)NCc2ccccc2)c(O)c2ccccc21,3.02%
